# According to the supplement of paper PMC6555819:
# Legend:
# Assay in all cases: PBM binding z-score (relative to random genomic background probes); higher = stronger binding; sequences stand for … in GC…GCGATTGACAGCGTAGAATGAAGG
# [1] = system: FXR:RXRa (NR concentration 270 nM, RXRa partner concentration 90 nM)
# Outline: (§1)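 Binding buffer was PBS pH 7.4 with 2% milk, 0.02% Triton X-100, 1 mM DTT, 0.2 mg/mL BSA and 0.4 mg/ml salmon testes DNA. In it, ligand-free nuclear receptor dimers were incubated 1 h on custom Agilent 4×180K protein-binding microarrays carrying double-stranded probes. Antibodies against each partner (one per run) detected binding, and z-scores were calculated against random background probes after regression normalization of scanned fluorescence.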
# [2] = system: LXRa:RXRa (NR concentration 270 nM, RXRa partner concentration 90 nM)
# Outline: as §1
# [3] = system: LXRa homodimer (NR concentration 270 nM)
# Outline: as §1
# [4] = system: LXRb:RXRa (NR concentration 270 nM, RXRa partner concentration 90 nM)
# Outline: as §1
# [5] = system: LXRb homodimer (NR concentration 270 nM)
# Outline: as §1
# [6] = system: PPARa:RXRa (NR concentration 270 nM, RXRa partner concentration 90 nM)
# Outline: as §1
# [7] = system: PPARg:RXRa (NR concentration 180 nM, RXRa partner concentration 90 nM)
# Outline: as §1
# [8] = system: PPARg:RXRa 270nM:90nM, anti-RXR (NR concentration 270 nM, RXRa partner concentration 90 nM)
# Outline: as §1
# [9] = system: PPARg:RXRa 30nM:10nM, anti-RXR (NR concentration 30 nM, RXRa partner concentration 10 nM)
# Outline: as §1
# [10] = system: PPARg:RXRa 90nM:30nM, anti-RXR (NR concentration 90 nM, RXRa partner concentration 30 nM)
# Outline: as §1
# [11] = system: PPARg:RXRa DBDmut IVT, anti-RXR (DBD mutation: RXRa K156A/R161A, NR concentration 270 nM, RXRa partner concentration 90 nM)
# Outline: as §1
# [12] = system: PPARg:RXRa IVT, anti-PPARg (NR concentration 270 nM, RXRa partner concentration 90 nM)
# Outline: as §1
# [13] = system: PPARg DBDmut:RXRa IVT, anti-PPARg (DBD mutation: PPARg1 K132A/R137A, NR concentration 270 nM, RXRa partner concentration 90 nM)
# Outline: as §1
# [14] = system: PPARg DBDmut IVT, anti-PPARg (DBD mutation: PPARg1 K132A/R137A, NR concentration 270 nM)
# Outline: as §1
# [15] = system: PPARg homodimer (NR concentration 180 nM)
# Outline: as §1
# [16] = system: PXR:RXRa (NR concentration 270 nM, RXRa partner concentration 90 nM)
# Outline: as §1
# [17] = system: PXR homodimer (NR concentration 270 nM)
# Outline: as §1
# [18] = system: RARa:RXR (NR concentration 270 nM, RXRa partner concentration 90 nM)
# Outline: as §1
# [19] = system: RARa homodimer (NR concentration 270 nM)
# Outline: as §1
# [20] = system: RARb:RXRa (NR concentration 270 nM, RXRa partner concentration 90 nM)
# Outline: as §1
Sequence,PBM binding z-score [1],PBM binding z-score [2],PBM binding z-score [3],PBM binding z-score [4],PBM binding z-score [5],PBM binding z-score [6],PBM binding z-score [7],PBM binding z-score [8],PBM binding z-score [9],PBM binding z-score [10],PBM binding z-score [11],PBM binding z-score [12],PBM binding z-score [13],PBM binding z-score [14],PBM binding z-score [15],PBM binding z-score [16],PBM binding z-score [17],PBM binding z-score [18],PBM binding z-score [19],PBM binding z-score [20]
TCATATAGGTAAAGGTGAACGTCGAACGATATGA,1.01,1.27,-0.125,1.25,-0.0636,3.18,4.94,4.76,4.7,5.08,3.97,4.38,1.68,1.19,1.37,0.966,0.23,1.74,0.665,2.09
CCGACTGGTGCAGAAAGGTTACCATACCATCCGG,0.086,0.429,-0.181,0.491,-0.9,1.73,0.848,1.18,-0.313,0.336,-0.779,-0.294,-0.872,-1.11,1.03,1,0.0978,1.65,-0.557,1.43
CCTAGTTGGTCAATGTCACACACGCTATAGGTAC,0.436,0.678,0.613,1.1,1.1,0.77,1.17,0.745,0.448,0.257,1.5,1.6,1.25,1.28,1.57,0.71,0.574,0.851,1.91,1.4
CCTATTAGTTGACCATAAGGGCAACCGCAGCTCG,1.1,0.581,0.369,0.306,0.642,0.449,0.36,0.368,-0.191,0.0579,0.361,0.808,0.402,0.299,0.816,0.705,1.05,0.896,1.78,1.54
GACACAGGGTCAAGGCCAGAGTACGCGTATTGAT,6.96,4.02,-0.483,3.38,-0.662,5.47,5.53,5.57,1.65,4.01,2.25,3.61,0.42,-0.363,1.5,3.91,0.315,4.77,0.257,4.41
TAGCCTAGGTCAGATCGGGCCAGGATACGCTATA,1.61,1.02,-0.706,0.308,-0.62,1.68,0.718,0.623,-0.241,-0.042,-0.033,1.22,-0.531,-0.442,-0.135,0.771,-0.663,0.816,-1.26,3
CAAACTAGGTCAAGGCCAAAGTCGGTTTGTGCCA,3.98,2.52,0.111,1.71,-0.0886,4.91,8.07,6.77,4.34,6.26,8.27,8.75,3.6,3.41,3.12,1.8,-0.0922,2.28,-0.0524,4.25
GGAACGAGAGCAAAGTTGATAGCATCTGTCGACG,-0.381,-0.564,-0.809,-0.767,-1.1,2.02,3.1,4.59,3.13,5.43,0.164,0.909,-1.31,-0.755,-0.156,-0.47,-0.418,-0.331,-1.16,-0.296
CAAACTAGGTCAAGAGGTCAAATTCCGCTTCCCG,7.41,6.59,7.45,6.01,2.95,6.83,9.67,8.42,7.02,8.9,7.98,8.45,2.67,2.22,6.39,6.47,2.4,7.61,2.96,5.63
ATATGTAGGTTAGCTGGGGTCATTCAGACTAGGC,4.38,5.95,3.02,4.75,0.992,5.13,5.66,5.12,2.67,4.46,6.68,6.23,2.15,1.68,2.64,6.34,4.08,5.73,1.52,2.96
GCTAGCAGACCATTTGGGTCACTCAATGACGGGC,-0.199,-0.301,-0.619,-0.213,-1.15,0.904,0.52,-0.0173,-0.573,-0.229,0.216,0.941,-0.491,-0.941,-0.202,0.0959,-0.826,0.598,-0.667,0.935
CCTGCGAGGTCAATGGTCAGCTAAAGCAGCTCGC,7.26,5.25,0.691,4.29,0.981,5.73,5.75,6.01,2.22,4.25,3.45,3.93,1.18,-0.453,2.42,4.55,0.99,4.6,0.55,5.07
GCTGCTAGGTCCGGTTGGTCAGCTAACGGGTACG,-0.467,-0.521,-0.707,-1.05,-0.916,-0.619,-0.571,-0.342,-0.72,-0.851,-0.426,-0.34,-1.47,-1.49,-1.32,-0.574,-0.913,-0.552,-1.7,0.0828
TCTATTAGATGATTAGGGCAACCGAAACAGCGGA,0.507,0.432,0.054,0.49,0.329,0.871,0.674,1.88,3.31,2.68,2.02,1.09,0.897,0.561,0.156,0.4,-0.123,0.416,0.326,0.703
GTACCAAGGTGAATAGGTTGTTGATGAGTAGGCG,0.414,0.445,0.0313,0.384,-0.172,1.27,0.802,0.714,-0.0689,0.204,1.75,2.2,0.246,0.502,0.999,0.105,0.241,0.634,1.32,1.36
